TEAD-YAP block – TEAD-YAP interaction inhibition | HEK-TIYL cells, TEAD-Gal4/YAP UAS-luciferase luminescence | inhibition, % at 9.12 µM | hit rate 1.4% among 640,000 | AID 1259422; in the data active = inhibition above about 32%;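 note: 0% = median of test compound wells and 100% = reference inhibitor wells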
MITF inh – inhibitors of human MITF. O75030. AlphaScreen MITF homodimerization, bead proximity signal. inhibition, % at 2.6 µM. hit rate 0.91% among 650,000. AID 1259374; in the data active = inhibition above about 50%;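 note: 0% = vehicle wells with protein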
FBW7 activator – activators of human E3 ligase FBW7; Q969H0; AlphaScreen FBW7–phospho-cyclin E peptide binding, activator screen; normalized activity (activation), % at 26.1 µM; hit rate 0.13% among 650,000; AID 1259310; in the data active = normalized activity above about 1.9%;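 note: purified mutant Fbw7 with reduced substrate affinity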
Target sequence (Q969H0 whole entry, looked up): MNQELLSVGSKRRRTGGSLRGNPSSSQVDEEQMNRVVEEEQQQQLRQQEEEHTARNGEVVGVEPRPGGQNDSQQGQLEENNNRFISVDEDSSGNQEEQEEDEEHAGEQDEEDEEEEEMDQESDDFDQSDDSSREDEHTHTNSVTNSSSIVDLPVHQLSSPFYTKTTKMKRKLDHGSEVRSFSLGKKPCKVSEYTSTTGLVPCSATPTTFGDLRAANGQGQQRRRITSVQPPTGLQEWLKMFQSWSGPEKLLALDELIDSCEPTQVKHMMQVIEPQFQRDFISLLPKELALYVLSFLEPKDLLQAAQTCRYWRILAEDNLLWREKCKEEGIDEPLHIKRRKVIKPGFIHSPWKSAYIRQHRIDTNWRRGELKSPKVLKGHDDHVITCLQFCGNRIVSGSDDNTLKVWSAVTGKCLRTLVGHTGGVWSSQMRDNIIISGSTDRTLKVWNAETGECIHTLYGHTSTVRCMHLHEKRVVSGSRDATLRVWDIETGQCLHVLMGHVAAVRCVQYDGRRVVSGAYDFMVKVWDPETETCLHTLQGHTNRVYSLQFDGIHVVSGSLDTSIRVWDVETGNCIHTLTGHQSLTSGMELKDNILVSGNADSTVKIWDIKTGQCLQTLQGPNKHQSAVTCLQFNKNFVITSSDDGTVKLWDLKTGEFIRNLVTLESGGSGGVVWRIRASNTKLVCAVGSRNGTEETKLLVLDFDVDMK
GPR151 ag – human GPR151 activation; Q8TDV0; PathHunter beta-arrestin GPR151 cells, luminescence; activation, % at 11.2 µM; hit rate 1% among 650,000; AID 1508602; in the data active = activation above about 4.9%;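 note: 0% = median of compound wells and 100% = cells with positive control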
MITF inh conf – human MITF inhibition, confirmation; shares compounds with MITF inh; AlphaScreen MITF homodimerization, biotin/His-MITF beads; inhibition, % at 2.6 µM; hit rate 16% among 4,700;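 active = inhibition above a cutoff derived from the DMSO control wells, cut at about 28% in these data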;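 note: 0% = MITF dimer wells with DMSO only; inhibitors lower the bead chemiluminescence by keeping MITF from dimerizing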
AS interf DR – optically interferes with AlphaScreen signal in dose response. shares compounds with MITF inh. AlphaScreen optical interference counterscreen, cell-free. IC50, µM. hit rate 6% among 480. AID 1259373; call rule not given here
AlphaScreen intf2 – counter-screen: compounds optically interfering with AlphaScreen. shares compounds with MITF inh. LysRS AlphaScreen counterscreen, signal interference, triplicate. inhibition, % at 2.6 µM. hit rate 7.6% among 4,700;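 active = inhibition above a cutoff derived from the DMSO control wells, cut at about 30% in these data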
The depositor's hits bear a star; . = no result shown. Hits are enriched below; roughly 3.4% of the tested compounds scored in any of these assays.

SMILES | TEAD-YAP block | MITF inh | FBW7 activator | GPR151 ag | MITF inh conf | AlphaScreen intf2 | others
COc1cc(OC)cc(-c2ncc3ccccn23)c1 | -0.3 | 66.7* | -0.6 | 0.2 | 1.7 | 15.4
NC(=O)c1ccc(-c2cc(NCCc3ccc(O)cc3)nc(N)n2)cc1 | -13.5 | -7.8 | 0.1 | -1.8 | . | .
CCc1cccc(NC(=O)CN(C)S(=O)(=O)c2ccc3c(c2)C(C)(C)C(=O)N3C)c1 | 13.8 | 16.6 | -0.3 | 2.1 | . | .
CCCC(=O)N1CCN(c2cccc3c2C(=O)N(Cc2cnn(C)c2C)C3=O)CC1 | 9.8 | 97.3* | 0.3 | -1.6 | -1.6 | -5.6
CCCc1nc2ccccc2n1C(=O)CCC(=O)O | 11.2 | 7.9 | 0.0 | 1.1 | . | .
Nc1nonc1C(=O)N/N=C\c1cc([N+](=O)[O-])c(Cl)cc1Cl | 3.8 | 67.2* | 0.8 | -0.3 | -4.3 | -5.9
CC(C)NC(=O)CCCc1nc(-c2ccccc2Cl)no1 | 4.7 | 67.8* | 0.0 | -0.6 | 10.0 | 13.8
CC(C)(C)OC(=O)N1C(C(=O)O)CSC1c1cc2c(cc1[N+](=O)[O-])OCO2 (stereo unspecified) | -7.5 | 59.8* | -0.3 | 0.1 | 71.9* | -5.2 | AS interf DR=>6.48
CCCc1ccc(-c2ccc(C(=O)OCC(C)CC)cc2)nc1 (stereo unspecified) | -7.1 | 7.2 | -0.1 | 0.3 | . | .
COc1cc2nc(SCC(=O)NCc3ccccc3)n(Cc3ccc(Cl)cc3)c(=O)c2cc1OC | 4.2 | -0.3 | 0.1 | -0.1 | . | .
O=C(NCCc1ccccn1)c1cc(COc2cccc3cnccc23)on1 | -2.3 | 2.5 | 0.3 | 2.8 | . | .
c1coc(CN2CCN(Cc3ccncc3)CC2)c1 | -12.5 | 34.8 | 0.2 | 1.0 | . | .
O=C(Nc1cccc(C(F)(F)F)c1)c1ccc(N2CC3CC(C2)c2cccc(=O)n2C3)c(NC(=O)c2ccc(Br)o2)c1 (stereo unspecified) | 3.2 | 2.4 | 0.0 | -1.1 | . | .
c1ccc(Oc2cccc(CN3CCN(Cc4ccco4)CC3)c2)cc1 | -3.6 | 69.2* | -0.1 | -1.1 | 7.4 | 3.8
Cc1ccccc1NC(=O)c1cc2nc(-c3ccc4c(c3)OCO4)cc(C(F)(F)F)n2n1 | -1.6 | -5.4 | -0.2 | -1.5 | . | .
O=C(CSc1nnnn1C1CCCC1)Nc1nc2ccccc2s1 | -9.5 | 5.8 | 0.0 | 0.4 | . | .
OC(CNCCCn1ccnc1)COc1cccc2ccccc12 (stereo unspecified) | 12.1 | 83.6* | -0.1 | -0.6 | 18.0 | 17.4
COCCNCCOc1cccc(Cl)c1Cl | 2.1 | 72.1* | 0.0 | 0.5 | 12.7 | 16.4
COc1ccc(OC)c(CN2CCN(Cc3ccccc3C(F)(F)F)CC2)c1 | -1.4 | 71.3* | -0.2 | -1.0 | 8.5 | -4.9
Clc1cccc(CN2CCN(C3CCCCC3)CC2)c1 | -6.2 | 74.1* | 0.0 | -1.1 | -4.0 | -4.5
O=C(Nc1cc(Cl)ccc1Oc1ccc(Cl)c2ccccc12)c1cc(Cl)cc(Cl)c1O | 3.9 | 2.2 | -0.2 | 0.8 | . | .
COc1cccc(CN2CCN(Cc3cc(OC)ccc3OC)CC2)c1 | 7.6 | 75.0* | 0.0 | 0.7 | -4.4 | 0.7
COc1cc(/C=C2\SC(NC(C)=O)=NC2=O)ccc1OCc1ccc([N+](=O)[O-])cc1 | -13.7 | -1.2 | -0.2 | 1.0 | . | .
Cc1cccc(C)c1OCC(=O)Nc1cc(C(=O)O)cc(C(=O)O)c1 | 5.0 | 11.5 | 0.7 | -1.2 | . | .
O=C(CNCc1ccccc1)Nc1ccc(N2CCCCC2)cc1 | -7.0 | 49.3 | 0.1 | -0.7 | . | .
SMILES | TEAD-YAP block | MITF inh | FBW7 activator | GPR151 ag | MITF inh conf | AlphaScreen intf2 | others
CCc1cccc(OCCn2ccnc2)c1 | -2.9 | 53.8* | -0.1 | -0.1 | 3.8 | 5.5
O=c1[nH]c(CN(CCO)Cc2nc3sccc3c(=O)[nH]2)nc2sccc12 | 6.0 | 78.1* | -0.2 | 0.1 | 46.5* | 100.3*
CCc1ccc(CN2CCC(C(=O)NCc3ccco3)CC2)cc1 | 8.8 | 48.2 | 1.1 | -1.3 | . | .
Nc1ncnc(Nc2ccc3c(c2)OCO3)c1[N+](=O)[O-] | -2.5 | 10.2 | 0.0 | -2.3 | . | .
CCOc1ccccc1NC(=S)NNC(=O)c1ccccn1 | 15.5 | 113.8* | -1.6 | 0.1 | 116.8* | 100.3*
C=CCc1ccccc1OCCOCCN1CCOCC1 | -1.8 | 72.3* | 0.1 | 2.6 | 10.5 | 16.9
COc1ccc(OC)c(CN2CCN(Cc3cccc(Br)c3)CC2)c1 | 0.4 | 59.0* | -0.2 | -0.4 | 17.7 | 17.5
COc1cccc(CN2CCN(Cc3cc(OC)c(OC)cc3[N+](=O)[O-])CC2)c1 | 6.9 | 76.2* | -0.1 | -0.4 | 10.7 | 19.6
CCn1c(SCc2cc(=O)n3cc(Br)ccc3n2)nc2ccsc2c1=O | -12.4 | -0.1 | -0.1 | 0.0 | . | .
O=C(OCCCC(=O)N1CCOCC1)c1cc(-c2ccco2)nc2ccccc12 | -6.9 | 73.2* | -0.2 | -1.4 | 76.9* | 3.5 | AS interf DR=>6.58
Cc1cccc(NC(=O)Nc2cnn(-c3cccc(C(=O)Nc4cc(C)c(C)c(C)c4)c3)c2)c1 | -4.3 | -9.4 | 0.2 | 1.1 | . | .
COc1cccc(C(=O)N2CCN(Cc3cccc(Cl)c3)CC2)c1 | 12.6 | 51.8* | 0.2 | 0.1 | 49.6* | 18.2
Cc1n[nH]c(=O)nc1N/N=C/c1ccccc1Cl | -2.9 | -0.7 | 0.0 | -6.8 | . | .
COc1ccc(OC)c(-n2cnc3cc(C(=O)NCc4ccco4)ccc32)c1 | -12.3 | 74.8* | 0.0 | 0.3 | 19.8 | 6.5
CC(=O)N1CCN(Cc2ccc3c(c2)CN(C(=O)CCC2CCCCC2)CCO3)CC1 | 10.1 | 3.3 | -0.1 | 1.1 | . | .
CC1CCCC(N2CCN(C(=O)c3ccncc3)CC2)C1 (stereo unspecified) | -5.0 | 53.1* | -0.1 | 1.7 | -6.0 | -5.2
COc1cc([C@@H]2c3cc4c(cc3[C@@H](O[C@@H]3O[C@@H]5CO[C@@H](C)O[C@H]5[C@H](O)[C@H]3O)[C@H]3COC(=O)[C@H]23)OCO4)cc(OC)c1O | -34.7 | 0.1 | 0.0 | 1.4 | . | .
COc1cccc(CN2CCN(Cc3ccco3)CC2)c1 | -8.8 | 76.1* | -0.2 | -1.2 | 14.0 | 20.0
CN1C(=O)[C@H]2CN(C(=O)NCc3ccccc3)CCN2C(=O)[C@@H]1Cc1ccccc1 | 3.0 | 80.4* | 0.6 | 0.0 | 68.2* | -2.7 | AS interf DR=>6.48
COc1ccc(CNC(=O)c2cnn3c2NC(c2ccc4c(c2)OCO4)CC3C(F)(F)F)cc1 (stereo unspecified) | -20.9 | 68.3* | 0.1 | 0.8 | -8.8 | -2.7
COc1ccc(CN2CCN(C(=O)c3cccnc3)CC2)cc1 | -3.4 | 52.0* | 0.0 | 0.3 | -3.2 | -9.1
CCN1CCN(CC(=O)N/N=C/c2ccc(N(C)C)cc2)CC1 | 1.6 | 51.8* | 0.0 | 1.4 | 26.0 | 6.4
CC(/C=N/NC(=O)CN1CCN(C)CC1)=C\c1ccccc1 | 9.1 | 73.0* | 0.7 | 0.2 | 3.1 | -5.0
CSc1ccccc1NC(=O)c1cnn2c(C(F)(F)F)cc(-c3cccs3)nc12 | 3.1 | 74.6* | 0.8 | -0.8 | 9.0 | -0.5
COC(=O)c1nn2c(C(F)(F)F)cc(-c3cccs3)nc2c1Cl | -3.6 | 0.9 | 0.2 | -1.0 | . | .
O=C(c1cccs1)N1CCC(N2CCCCCC2)CC1 | 9.3 | 55.5* | 0.6 | -2.0 | -7.0 | -6.6

Assay outcomes deposited in PubChem BioAssay by The Scripps Research Institute Molecular Screening Center.
